According to PubChem BioAssay AID1845227 (National Center for Advancing Translational Sciences (NCATS), 2023):
Records with an inconclusive call do not appear. Entries that show only a call come without a potency. Activity calls are given as the source filed them. Calls follow the shape of the dose curve; as a rule, active = well fitted inhibition curve with a large enough effect; inconclusive = small, poorly fitted or top-dose-only effect; inactive = no such curve, though single readings can be large or run the other way.

Biological target: Luciferin 4-monooxygenase (Photinus pyralis) (UniProt P08659)
Assay: Confirmatory firefly luciferase (FLuc) qHTS assay for identification of artifact compounds
Settings: purified FLuc enzyme, luminescence, 5 min; series mostly up to 38.9 µM
Procedure, shortened: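 Purified Photinus pyralis luciferase (10 nM) with D-luciferin and ATP each 10 uM, pH 7.6 Tris-acetate; compounds preincubated 15 min with substrate, 5 min after enzyme; luminescence normalized to no-enzyme and DMSO, 4-parameter Hill fit.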

Structure (SMILES)	Potency
C=C[C@](C)(O)CCC1C(=C)CC(O)C2C(C)(C)CCCC12C (stereo partly drawn)	inactive
Cc1cn(C)c(CC(=O)N2CCN(c3ccccc3F)CC2)c1C(=O)O	inactive
O=C(c1ccc2c(c1)N(Cc1ccccc1)C(=O)c1ccccc1S2(=O)=O)N1CCN(c2ccccc2)CC1	inactive
O=c1cc(-c2ccc(O)cc2)oc2cc(O[C@H]3OC(CO)C(O)C(O)C3O)cc(O)c12 (stereo partly drawn)	inactive
c1cc(CNc2ccnc(-c3ccc4c(c3)OCO4)n2)ccn1	inactive
COc1cc(=O)n2c(c1C(=O)N(C)Cc1nccs1)CCN(Cc1cc(C)cc(C)c1)CC2	inactive
O=C(Nc1cc(Cl)ccc1Cl)c1cc(S(=O)(=O)NCCc2ccccc2)ccc1F	inactive
COCCNC(=O)CCCn1c(SCC(=O)Nc2cccc(C)c2)nc2c(sc3ccccc32)c1=O	inactive
Cc1ccc(-c2nc(S(=O)(=O)c3ccc(Cl)cc3)c(N3CCCCC3)o2)cc1	inactive
CCc1ccc(S(=O)(=O)c2nnn3c2nc(N2CCOCC2)c2sccc23)cc1	inactive
Ic1ccc(Nc2nc(NCCN3CCOCC3)nc(N3CCOCC3)n2)cc1	inactive
CCOc1ccccc1NC(=O)N(Cc1ccc(C)o1)C1CCN(C(C)=O)CC1	inactive
COc1ccc(CNC(=O)C(C)n2nc(C)c3c(C)n(-c4ccccc4)nc3c2=O)c(OC)c1 (stereo not drawn)	inactive
Cc1ccc(-c2nc3scc(CCNS(=O)(=O)c4ccc(F)c(C)c4)n3n2)cc1	inactive
COc1ccc(C2Nc3ccccc3C(=O)N2CCCN(C)C)cc1COc1ccc(NC(C)=O)cc1 (stereo not drawn)	inactive
Cc1ccc(CN(C(=O)COc2ccc([N+](=O)[O-])cc2)c2ccccn2)cc1	inactive
CCCS(=O)(=O)N1CC(=O)N(c2ccc(C)cc2C)C(C)(C(=O)NC2CCCCCC2)C1 (stereo not drawn)	inactive
COc1ccccc1CNc1ccc(-c2nc(-c3cccnc3)no2)cc1[N+](=O)[O-]	inactive
